Assay [1] is described as follows: qHTS for Inhibitors of the Functional Ribonucleoprotein Complex (vRNP) of Lassa (LASV) Arenavirus: Viability assay - alamar blue signal for LASV Primary Screen (AID 1347083; calls by dose curve; tested in HEK293 reporter line; note: nearly all actives have a fitted effect of over 80% in size; note: potency is the fitted concentration of half-maximal effect). A general note: Quantitative high-throughput screening tests each substance at several concentrations.
Assay [2] addresses Nucleoprotein (Lymphocytic choriomeningitis virus (strain Armstrong)) (UniProt P09992). The assay is described as follows: qHTS for Inhibitors of the Functional Ribonucleoprotein Complex (vRNP) of Lymphocytic Choriomeningitis Arenaviruses (LCMV): LCMV Primary Screen - GLuc reporter signal (AID 1347086). For activity change, negative = inhibition: % is set by controls: 0 for no effect and ±100 for the full control effect. Note: nearly all actives have a fitted effect of over 70% in size. Note: potency is the fitted concentration of half-maximal effect.
The nature of assay [3]: Cytotoxicity counterscreen for inhibitors of SARS-CoV-2 cell entry (AID 1645845). For activity change, negative = cytotoxicity: % is set by controls: 0 for no effect and ±100 for the full control effect. Note: nearly all actives have a fitted effect of over 50% in size. Note: potency is the fitted concentration of half-maximal effect. The essentials:
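HEK293-ACE2 cells (Expi293F stably expressing human ACE2) seeded overnight, then compound for 1 h plus 48 h at 37C. Viability as ATP content by luminescence; normalized to wells with cells and media-only wells.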
A general note: The purpose of a counterscreen is to sort out artefacts and off-target activity.

Assay [4] in a line: Primary qHTS to identify inhibitors of SARS-CoV-2 cell entry (AID 1645846). Note: nearly all actives have a fitted effect of over 45% in size. Note: potency is the fitted concentration of half-maximal effect. Conditions: activity change, negative = inhibition: at 57.1 µM (top of the series) unless noted. Summed up: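 HEK293 cells stably expressing human ACE2, pre-treated 1 h with compound, then infected with MLV particles pseudotyped with Wuhan-Hu-1 spike (C-terminal 19-aa truncation). Luciferase luminescence after 48 h at 37 °C, normalised to spike PP and bald PP.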

Assay [5] is described as follows: qHTS for Inhibitors of the Functional Ribonucleoprotein Complex (vRNP) of Lymphocytic Choriomeningitis Arenaviruses (LCMV): Viability assay - alamar blue signal for LCMV Primary Screen (AID 1347085; calls by dose curve; tested in HEK293 reporter line; note: nearly all actives have a fitted effect of over 80% in size; note: potency is the fitted concentration of half-maximal effect).
Assay [6] can be described thus: qHTS profiling of the MIPE4 collection as inhibitors of Plasmodium falciparum (DD2) proliferation (AID 743345; call rule not given here). The following applies: P. falciparum Dd2 in erythrocytes, SYBR Green DNA, 72 h; at 28.5 µM (top of the series) unless noted. The essentials: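 Erythrocytes infected with P. falciparum (0.3% parasitemia, 2.5% hematocrit) incubated with compounds 72 h at 37 C, 5% CO2. Lysis with saponin/Triton buffer containing SYBR Green I, overnight at room temperature in the dark; DNA fluorescence (485/535 nm) normalised to 0.29 uM artemisinin and DMSO.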

The nature of assay [7]: Confirmatory qHTS to identify inhibitors of SARS-CoV-2 cell entry (AID 1645844). Note: potency is the fitted concentration of half-maximal effect; nearly all actives have a fitted effect of over 45% in size. Summed up: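 HEK293-ACE2 cells were pretreated 1 h with compound, then infected with MLV-based pseudoparticles bearing C-terminally truncated Wuhan-Hu-1 spike for 48 h at 37C; luciferase luminescence normalized to spike PP and bald PP wells.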
Assay [8] is described as follows: VSVG counterscreen qHTS to identify inhibitors of SARS-CoV-2 cell entry (AID 1645847). Note: potency is the fitted concentration of half-maximal effect; nearly all actives have a fitted effect of over 65% in size. Summed up:
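HEK293-ACE2 cells (Expi293F, human ACE2) pretreated 1 h with compound, then infected with MLV-based VSV-G pseudotyped particles for 48 h at 37 C; luciferase luminescence normalized to VSV-G PP and bald PP wells.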

The target of assay [9] is DNA polymerase eta (Homo sapiens) (UniProt Q9Y253). The assay is described as follows: qHTS for Inhibitors of Polymerase Eta: Confirmatory Assay for Cherry-picked Compounds (AID 720502; active = well fitted curve in the direction sought with a large enough effect; an effect the other way counts as inactive or inconclusive; note: potency is the fitted concentration of half-maximal effect). Conditions: Pol eta primer extension, TAMRA/BHQ fluorescence, 10 min. The essentials: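 Pol eta 10 nM; substrate 50 nM final (unlabeled primer, TAMRA reporter, BHQ-2 template); preincub. 15 min RT; reads t=0 and t=10 min at ex525/em598.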

The target of assay [10] is Alpha-galactosidase (Coffea arabica) (UniProt Q42656). The assay is described as follows: Counterscreen for Glucocerebrosidase Inhibitors: qHTS Assay for Coffee Bean alpha-Galactosidase at pH 4.5 (AID 957; active = well fitted curve in the direction sought with a large enough effect; an effect the other way counts as inactive or inconclusive;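 note: plate controls were enzyme alone for no effect and no enzyme for full effect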). The essentials:
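Green coffee bean enzyme (2 nM final) was incubated with compounds (0.7 nM to 77 uM) and 4-methylumbelliferyl alpha-D-galactopyranoside (80 uM final) in 50 mM citric acid, 0.005% Tween-20, pH 4.5, 20 min at room temperature; AC50 from Hill fits.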

For assay [11] the target is unchanged. The assay is described as follows: Counterscreen for Glucocerebrosidase Inhibitors: qHTS Assay for Coffee Bean alpha-Galactosidase at pH 5.9 (AID 998; active = well fitted curve in the direction sought with a large enough effect; an effect the other way counts as inactive or inconclusive;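 note: plate controls were uninhibited enzyme for no effect and no-enzyme basal signal for full effect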). The essentials:
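Green coffee bean enzyme (2 nM) with 4-methylumbelliferyl alpha-D-galactopyranoside (80 uM) in 50 mM citric acid, 0.005% Tween-20, pH 5.9, 20 min at room temperature; compounds 0.7 nM–77 uM. Stopped at pH 10, fluorescence Ex365/Em440; Hill-fit AC50.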

The target in assay [12] is Peroxisome proliferator-activated receptor delta (Homo sapiens) (UniProt Q03181). The assay is described as follows: qHTS assay for small molecule agonists of peroxisome proliferator-activated receptor delta signaling (AID 588534).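 Note: 0% = DMSO basal wells and 100% = positive control agonist at 10 µM.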 Summed up: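 Cell-based beta-lactamase reporter assay run in agonist mode: cells seeded and incubated 5 hrs at 37 C, compounds added and incubated 18 hrs at 37 C. CCF4 dye fluorescence read after 2 hrs at RT; EC50 and efficacy from Hill fits.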

The values below come from PubChem BioAssay (NCATS).

Records with an inconclusive call do not appear. This is one part of the list. Calls of active or inactive are those of the source. Unless noted, calls come from the whole dose curve.

Sequence of Nucleoprotein (Lymphocytic choriomeningitis virus (strain Armstrong)) (P09992 whole entry, looked up): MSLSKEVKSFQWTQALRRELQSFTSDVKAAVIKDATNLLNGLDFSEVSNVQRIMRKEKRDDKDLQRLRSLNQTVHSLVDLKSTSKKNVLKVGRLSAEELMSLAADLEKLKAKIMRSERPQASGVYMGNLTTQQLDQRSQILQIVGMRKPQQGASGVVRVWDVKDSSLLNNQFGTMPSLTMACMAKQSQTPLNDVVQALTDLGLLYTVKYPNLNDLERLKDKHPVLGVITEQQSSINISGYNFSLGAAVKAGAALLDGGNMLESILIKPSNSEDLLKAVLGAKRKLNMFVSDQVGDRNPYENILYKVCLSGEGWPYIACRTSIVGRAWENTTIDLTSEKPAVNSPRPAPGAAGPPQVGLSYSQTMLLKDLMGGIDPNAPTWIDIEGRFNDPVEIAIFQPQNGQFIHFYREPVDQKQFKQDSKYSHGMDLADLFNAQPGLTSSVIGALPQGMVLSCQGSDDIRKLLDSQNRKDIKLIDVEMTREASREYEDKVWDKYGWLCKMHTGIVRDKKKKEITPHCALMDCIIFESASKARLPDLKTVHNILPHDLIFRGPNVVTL
Sequence of Alpha-galactosidase (Coffea arabica) (Q42656 whole entry, looked up): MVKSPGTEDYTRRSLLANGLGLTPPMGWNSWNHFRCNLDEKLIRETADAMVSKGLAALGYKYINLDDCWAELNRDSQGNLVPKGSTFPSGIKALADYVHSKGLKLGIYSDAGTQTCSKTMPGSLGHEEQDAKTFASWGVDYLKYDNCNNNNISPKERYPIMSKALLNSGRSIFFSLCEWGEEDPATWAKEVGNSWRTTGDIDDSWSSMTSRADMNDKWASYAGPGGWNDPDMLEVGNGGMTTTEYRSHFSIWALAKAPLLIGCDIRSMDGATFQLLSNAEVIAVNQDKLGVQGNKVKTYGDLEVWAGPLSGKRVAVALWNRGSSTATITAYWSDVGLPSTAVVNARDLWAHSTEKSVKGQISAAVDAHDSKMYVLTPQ
Sequence of Peroxisome proliferator-activated receptor delta (Homo sapiens) (Q03181 whole entry, looked up): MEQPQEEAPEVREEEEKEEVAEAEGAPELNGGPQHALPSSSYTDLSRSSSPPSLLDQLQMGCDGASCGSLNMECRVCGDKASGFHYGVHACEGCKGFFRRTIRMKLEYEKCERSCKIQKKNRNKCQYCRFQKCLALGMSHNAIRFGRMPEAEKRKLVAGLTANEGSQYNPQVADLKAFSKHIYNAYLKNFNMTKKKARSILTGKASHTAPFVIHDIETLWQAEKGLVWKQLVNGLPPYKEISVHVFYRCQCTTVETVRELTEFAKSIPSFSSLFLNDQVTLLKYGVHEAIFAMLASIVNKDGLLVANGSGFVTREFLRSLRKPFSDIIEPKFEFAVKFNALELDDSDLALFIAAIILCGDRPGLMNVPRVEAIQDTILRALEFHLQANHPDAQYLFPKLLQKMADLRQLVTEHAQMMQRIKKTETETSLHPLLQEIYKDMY
Sequence of DNA polymerase eta (Homo sapiens) (Q9Y253 whole entry, looked up): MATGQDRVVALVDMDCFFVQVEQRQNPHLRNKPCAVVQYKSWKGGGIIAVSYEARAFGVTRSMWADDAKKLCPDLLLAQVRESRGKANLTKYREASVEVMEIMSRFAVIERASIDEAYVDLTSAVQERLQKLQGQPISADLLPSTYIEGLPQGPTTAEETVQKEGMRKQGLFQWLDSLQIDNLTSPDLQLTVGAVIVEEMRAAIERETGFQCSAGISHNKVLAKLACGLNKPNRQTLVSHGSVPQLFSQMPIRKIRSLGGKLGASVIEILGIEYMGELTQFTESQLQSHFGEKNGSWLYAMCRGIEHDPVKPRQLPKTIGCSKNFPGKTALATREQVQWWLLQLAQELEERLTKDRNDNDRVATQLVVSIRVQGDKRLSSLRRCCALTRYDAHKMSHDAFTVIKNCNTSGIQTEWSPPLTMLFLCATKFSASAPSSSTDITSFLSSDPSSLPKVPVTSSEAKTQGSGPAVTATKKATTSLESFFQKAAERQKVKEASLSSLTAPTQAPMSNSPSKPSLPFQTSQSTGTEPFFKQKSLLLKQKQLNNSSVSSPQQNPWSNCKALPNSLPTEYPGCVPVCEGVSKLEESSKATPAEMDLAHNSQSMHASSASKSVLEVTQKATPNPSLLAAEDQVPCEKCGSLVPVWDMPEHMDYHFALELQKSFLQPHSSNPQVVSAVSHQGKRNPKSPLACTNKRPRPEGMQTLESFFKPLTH

As to `CC(C)CNc1ccnc(NCc2csc(-c3ccccc3)n2)n1`, the Potency in [1] is 13.7 µM (active); in assay [2], 15.3 µM (active); in assay [3], 22.4 µM (active).
As for `CC1=C(CC(=O)O)c2cc(F)ccc2C1=Cc1ccc(S(C)=O)cc1` (stereo not given), the Potency in [1] is 38.5 µM (active). In assay [3], the Potency entry was “inactive”. Also, in [4], the activity change, negative = inhibition was -11.8%.
As for `CCOC(=O)N[C@@H]1CC[C@@H]2[C@@H](C1)C[C@H]1C(=O)O[C@H](C)[C@H]1[C@@H]2C=Cc1ccc(-c2cccc(F)c2)cn1`, in [5], the Potency is 5.44 µM (active).
In the case of `Cc1ccn(-c2ccc(-c3ncco3)cc2)c(=O)c1-c1ccc2nc(N)ncc2c1`, the Potency in [1] is 3.43 µM (active). The Potency result in [2], in assay [3] and in assay [4] was “inactive” throughout.
Turning to `COc1c(O)c2c(=O)cc(OC)c3c4c(OC)cc(=O)c5c(O)c(OC)c6c(c(c1C[C@@](C)(O)[C@H]6C(C)=O)c23)c54`, in assay [5], the Potency result was “inactive”.
Regarding `C#Cc1cccc(Nc2ncnc3cc(OCCOC)c(OCCO)cc23)c1`, in assay [6], the parasite growth remaining, % of DMSO control (lower = more inhibition) was 36.9%. The Potency in assay [1] was 10.9 µM (active). Besides, in assay [3], the Potency result was “inactive”.
Consider `COc1ccc(C=Cc2cc(OC)c(OC)c(OC)c2)cc1NC(=O)[C@H](N)CO`, for which, in [1], the Potency was 0.0022 µM (active). In addition, the Potency result in [2] was “inactive”. Besides, the activity change, negative = inhibition in assay [4] is -66.1%.
With `CC(C)=CCCC(C)=CCCC(C)=CCCC(C)=CCCC(C)=CCCC(C)=CCCC(C)=CCCC(C)=CCCC(C)=CCO`, the Potency in assay [5] was 21.7 µM (active).
On to `COc1ccc(S(=O)(=O)Nc2cccnc2Nc2ccc(O)cc2)cc1`, for which the Potency was 0.273 µM (active) in assay [1], 1.21 µM (active) in assay [7], 6.31 µM (active) in assay [4] and 0.541 µM (active) in assay [8].
For the molecule `COc1cc2ncnc(Nc3cccc(Br)c3)c2cc1OC`, the Potency in assay [1] is 0.344 µM (active). Further, the Potency entry in assay [3] was “inactive”. Moreover, the activity change, negative = inhibition in assay [4] was -19.5%.
Turning to `C[C@@H]1C[C@@H]2O[C@H]2/C=C\C=C\C(=O)Cc2c(Cl)c(O)cc(O)c2C(=O)O1`, the Potency in assay [9] is 26.9 µM (active); in assay [1] it was 6.31 µM (active).
For the molecule `CCOC(=O)C1=C(C)NC(=S)NC1c1cccc(O)c1` (stereo not given), the Potency in assay [1] is 0.344 µM (active). Moreover, the Potency entry in assay [3] was “inactive”. The activity change, negative = inhibition in assay [4] was -13.9%.
As to `CNC(=O)c1ccc(Nc2cc(Nc3ccccc3S(=O)(=O)C(C)C)c3cc[nH]c3n2)nc1`, the values for the Potency in assay [1] and in [2] were 8.63 µM (active) and 27.3 µM (active), respectively.
The matching figures for `CNC1CCC(N(Cc2cccc(-c3ccncc3)c2)C(=O)c2sc3ccccc3c2Cl)CC1` (stereo not given): 30.6 µM (active) and 10.9 µM (active).
On to `C[C@@H]1COC(Nc2ccc3ncnc(Nc4ccc(OCc5nccs5)c(Cl)c4)c3c2)=N1`, for which the Potency in [1] was 1.53 µM (active); in assay [2] it was 1.22 µM (active); in [3] it was 31.6 µM (active).
The matching figures for `c1cc(N[C@@H]2CCNC2)nc(-c2cnc3ccc(-c4cn[nH]c4)cn23)c1`: 10.9 µM (active), “inactive” and 31.6 µM (active).
In the case of `O=c1ccc2ccc(O)c(O)c2o1`, the result in assay [10] and in assay [11] was inactive. Moreover, the Potency entry in [1] and in [5] was “inactive” each time.
On to `C=C1C(=O)OC2CC3(C)OC3CCC(C)=CC(OC(C)=O)C12` (stereo not given), for which, in assay [5], the Potency entry is “inactive”.
For the molecule `Cn1cc(C2=C(c3c4n(c5ccccc35)CCC(CN)C4)C(=O)NC2=O)c2ccccc21` (stereo not given), in assay [1], the Potency was 17.2 µM (active). For the same molecule, the activity change, negative = cytotoxicity in assay [3] is -8.45% [at 11.3 µM] (inactive). For the same molecule, the activity change, negative = inhibition in [4] is -9.15% [at 11.3 µM].
Regarding `Nc1nc(N)c2nc(-c3cccc(O)c3)c(-c3cccc(O)c3)nc2n1`, the Potency in assay [1] was 8.63 µM (active). In [3], the Potency entry is “inactive”. Moreover, the activity change, negative = inhibition in [4] is -9.58%.
With `C[C@]12CC[C@@H]3c4ccc(O)cc4CC[C@H]3[C@H]1CC[C@H]2O`, in assay [12], the Potency result is “inactive”. The Potency is 9.68 µM (active) in [1] and 1.22 µM (active) in assay [2].
